tested on: PRKD1

Kinases covered, PRKD1:
Cc1cccc(-c2nc(Nc3ccncc3)c3ccccc3n2)n1 [GW855857]
C[C@@H]1CCNC(=O)c2cc3ccc(C(=O)Nc4nc5ccccc5n4CCCN(C)C)cc3n21 [BI00645435]
Cc1cccc(-c2cc(Nc3ccncc3)c3ccccc3n2)n1 [GSK223675]
COc1ccc2nc(-c3cccc(C)n3)nc(Nc3ccncc3)c2c1 [GSK204919]

Source: PMC7826789 (International Journal of Molecular Sciences, 2021)
